Screening data: PubChem, NMMLSC
VLA-4 inh – inhibition in human VLA-4 binding assay, primary screen, VLA-4 allosteric modulator project, MLPCN library, flow cytometry, VLA-4 expressing cells; ligand binding flow cytometry; hit rate 0.2% among 330,000; inhibition, % (about 7 µM as worked out from the volumes in the protocol); in the data active = inhibition above about 50%
Target sequence (P13612 whole entry, looked up): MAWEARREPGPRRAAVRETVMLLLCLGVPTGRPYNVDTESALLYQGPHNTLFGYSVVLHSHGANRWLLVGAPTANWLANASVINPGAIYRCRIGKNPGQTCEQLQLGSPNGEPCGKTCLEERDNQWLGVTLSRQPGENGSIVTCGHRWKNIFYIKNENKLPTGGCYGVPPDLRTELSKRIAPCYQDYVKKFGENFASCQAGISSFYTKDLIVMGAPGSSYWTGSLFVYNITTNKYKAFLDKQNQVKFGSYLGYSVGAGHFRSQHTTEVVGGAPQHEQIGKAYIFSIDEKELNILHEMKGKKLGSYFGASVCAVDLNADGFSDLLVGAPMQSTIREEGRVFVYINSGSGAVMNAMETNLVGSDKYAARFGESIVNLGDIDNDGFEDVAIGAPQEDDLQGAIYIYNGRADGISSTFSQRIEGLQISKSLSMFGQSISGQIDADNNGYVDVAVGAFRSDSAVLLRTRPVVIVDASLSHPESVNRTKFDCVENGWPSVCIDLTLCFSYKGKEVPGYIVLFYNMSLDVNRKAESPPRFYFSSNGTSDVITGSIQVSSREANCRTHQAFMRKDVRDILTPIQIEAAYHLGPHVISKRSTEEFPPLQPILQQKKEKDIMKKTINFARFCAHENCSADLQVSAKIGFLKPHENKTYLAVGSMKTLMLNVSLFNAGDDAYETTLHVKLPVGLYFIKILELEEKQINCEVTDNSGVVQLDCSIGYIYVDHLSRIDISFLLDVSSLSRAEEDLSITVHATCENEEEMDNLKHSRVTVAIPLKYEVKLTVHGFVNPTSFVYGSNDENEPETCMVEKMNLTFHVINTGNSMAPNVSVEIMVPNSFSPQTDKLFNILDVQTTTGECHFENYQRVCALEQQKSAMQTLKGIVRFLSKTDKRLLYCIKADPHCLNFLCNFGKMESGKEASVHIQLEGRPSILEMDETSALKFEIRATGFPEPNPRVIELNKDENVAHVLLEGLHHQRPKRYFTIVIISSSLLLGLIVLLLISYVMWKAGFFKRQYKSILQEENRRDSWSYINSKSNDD
CIT2-GFP yeast – modulators of CIT2-GFP expression in yeast, primary screen, S. cerevisiae, GFP fusion, multiplex flow cytometry, MLPCN library; AID 2029, 2009; GFP response vs DMSO, % at 10 µM; S. cerevisiae CIT2-GFP strain, 3 h; 100 means same as DMSO wells; hit rate 0.065% among 320,000;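 active = GFP response relative to DMSO above a set limit, near the screen mean plus 3 SD, cut at about 150% in these data; inconclusive = Fewer than 70 cells measured for a yeast strain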;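 also: ratio of well median GFP fluorescence to mean of DMSO wells on the plate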
AGP1-GFP MLPCN – modulators of AGP1-GFP expression in yeast TOR pathway, primary screen, cell-based, multiplex flow cytometry, S. cerevisiae, MLPCN library; hit rate 0.02% among 320,000; AID 2066, 2009; GFP response vs DMSO, % at 10 µM; 3 h; GFP as percent of DMSO wells;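 active = GFP response relative to DMSO above a set limit, near screen average plus 3 SD, cut at about 150% in these data; inconclusive = fewer than 70 cells counted for the yeast strain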;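 also: median GFP channel fluorescence of the gated AGP1 strain per well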
RPL19A-GFP yeast – RPL19A-GFP expression modulators in yeast, primary screen, cell-based, S. cerevisiae, multiplex flow cytometry, MLPCN; S. cerevisiae RPL19A-GFP strain, 3 h; stronger effect = lower value; percent response vs DMSO, % at 10 µM; hit rate 0.3% among 330,000; AID 2025, 2009;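 active = percent response vs DMSO below 50%; inconclusive = fewer than 70 events counted for the yeast strain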;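 also: median channel GFP fluorescence of the barcoded RPL19A-GFP strain; lower means less RPL19A-GFP as with rapamycin TOR inhibition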
MEP2 TOR yeast – modulators of MEP2-GFP levels in yeast, primary screen, S. cerevisiae, multiplex flow cytometry, MLPCN library | hit rate 0.51% among 330,000 | GFP response vs DMSO, % at 10 µM | S. cerevisiae MEP2-GFP strain, 3 h; 100% = DMSO control level;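 active = GFP response versus DMSO above a set limit, roughly screen mean plus 3 SD, cut at about 180% in these data; inconclusive = fewer than 70 cells counted for a yeast strain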;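 also: median GFP fluorescence of the barcode-gated MEP2-GFP cells per well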
LAP4 TOR yeast – modulators of LAP4-GFP expression in yeast, primary screen, S. cerevisiae, multiplex flow cytometry, MLPCN library | GFP response vs DMSO, % at 10 µM | AID 2023, 2009 | hit rate 0.34% among 320,000 | 3 h; median GFP as percent of DMSO wells;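 active = GFP response vs DMSO above a set limit, about the screen mean plus 3 SD, cut at about 150% in these data; inconclusive = under 70 cell events counted for the yeast strain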
A number is an active result; [ ] = remark or other dose. A selection: hits, their analogues and other compounds. The true share with any hit is near 1.1%.

Results for O=C(OCc1ccc(F)cc1)c1ccc2c(c1)-c1ccccc1C2=O ?
VLA-4 inh: inactive; CIT2-GFP yeast: inconclusive; RPL19A-GFP yeast: 43.3[may fluoresce violet]; MEP2 TOR yeast: 263.1[may fluoresce violet]; LAP4 TOR yeast: inactive

How did CCOc1nnc(C)c2c(C)n(-c3cccc(OC)c3)nc12 do in these assays?
VLA-4 inh: inactive; CIT2-GFP yeast: inactive; AGP1-GFP MLPCN: inactive; RPL19A-GFP yeast: inactive; MEP2 TOR yeast: 317.3; LAP4 TOR yeast: inactive

How did Nc1[nH]c(=O)ncc1F do in these assays?
VLA-4 inh: inactive; CIT2-GFP yeast: inactive; AGP1-GFP MLPCN: inactive; RPL19A-GFP yeast: inconclusive; MEP2 TOR yeast: inactive; LAP4 TOR yeast: 261[may fluoresce red]

Results for Cc1cc(Nc2cccc(Cl)c2)nc(NCc2ccccc2)n1 ?
VLA-4 inh: inactive; CIT2-GFP yeast: inactive; AGP1-GFP MLPCN: inactive; RPL19A-GFP yeast: inactive; MEP2 TOR yeast: inactive; LAP4 TOR yeast: inactive

What do the screens show for `O=S(=O)(c1cccs1)N1CCN(c2ccc(O)cc2)CC1`?
VLA-4 inh: inactive; CIT2-GFP yeast: inactive; AGP1-GFP MLPCN: inactive; RPL19A-GFP yeast: inactive; MEP2 TOR yeast: inactive; LAP4 TOR yeast: inactive

What do the screens show for `O=C(COc1ccc2ccc(=O)oc2c1)Nc1ccc(CN2CCOCC2)cc1`?
VLA-4 inh: inactive; CIT2-GFP yeast: inconclusive; AGP1-GFP MLPCN: inconclusive; RPL19A-GFP yeast: 15.4[may fluoresce violet]; MEP2 TOR yeast: inactive; LAP4 TOR yeast: inactive

What do the screens show for `Cc1ccc(NC(=O)CNC(=O)Cn2cnc3sc(C)c(C)c3c2=O)cc1F`?
VLA-4 inh: inactive; CIT2-GFP yeast: inactive; AGP1-GFP MLPCN: inactive; RPL19A-GFP yeast: inactive; MEP2 TOR yeast: inactive; LAP4 TOR yeast: inactive

How did NS(=O)(=O)c1ccc(NC(=O)CN2C(=O)CCC2=O)cc1 do in these assays?
VLA-4 inh: inactive; CIT2-GFP yeast: inconclusive; AGP1-GFP MLPCN: inactive; RPL19A-GFP yeast: 46[may fluoresce violet]; MEP2 TOR yeast: 812[may fluoresce violet]; LAP4 TOR yeast: inactive

Results for COc1cc(C(C(=O)Nc2c(C)cccc2C)N(C)C(=O)c2ccc(-n3cnnn3)cc2)ccc1O (configuration not stated) ?
VLA-4 inh: inactive; CIT2-GFP yeast: inactive; AGP1-GFP MLPCN: inactive; RPL19A-GFP yeast: inactive; MEP2 TOR yeast: inactive; LAP4 TOR yeast: inactive

What do the screens show for `O=C(O)C1(c2ccccc2)CCN(S(=O)(=O)c2cccc(Cl)c2)CC1`?
VLA-4 inh: inactive; CIT2-GFP yeast: inconclusive; AGP1-GFP MLPCN: inconclusive; RPL19A-GFP yeast: 33.5[may fluoresce violet]; MEP2 TOR yeast: 194.1[may fluoresce violet]; LAP4 TOR yeast: inactive

What do the screens show for `CC(=O)Nc1ccc(S(=O)(=O)N2CCC(c3nc4c(nnn4Cc4ccccc4Cl)c(=O)[nH]3)CC2)cc1`?
VLA-4 inh: inactive; CIT2-GFP yeast: inactive; AGP1-GFP MLPCN: inactive; RPL19A-GFP yeast: inactive; MEP2 TOR yeast: inactive; LAP4 TOR yeast: inactive

Results for Cc1cc(C)n(-c2ccc(C(=O)N3CCC(CO)(Cc4ccccc4)CC3)cc2)n1 ?
VLA-4 inh: inactive; CIT2-GFP yeast: inactive; AGP1-GFP MLPCN: inactive; RPL19A-GFP yeast: inactive; MEP2 TOR yeast: inactive; LAP4 TOR yeast: inactive

What do the screens show for `O=C(Nc1ccc(F)cc1F)C1CCCN1S(=O)(=O)c1ccc(-c2ccc(=O)[nH]n2)s1` (configuration not stated)?
VLA-4 inh: inactive; CIT2-GFP yeast: inconclusive; AGP1-GFP MLPCN: inconclusive; RPL19A-GFP yeast: 41.5[may fluoresce violet]; MEP2 TOR yeast: 253.1[may fluoresce violet]; LAP4 TOR yeast: inactive

Results for COc1ccccc1C1C2=C(CC(C)(C)CC2=O)N(CC(=O)O)C2=C1C(=O)CC(C)(C)C2 ?
VLA-4 inh: inactive; CIT2-GFP yeast: inactive; AGP1-GFP MLPCN: inactive; RPL19A-GFP yeast: inactive; MEP2 TOR yeast: 239.2; LAP4 TOR yeast: inactive

Results for COc1ccc(CC2(CO)CCN(Cc3cnn(C)c3C)CC2)cc1 ?
VLA-4 inh: inactive; CIT2-GFP yeast: inconclusive; AGP1-GFP MLPCN: inconclusive; RPL19A-GFP yeast: 14.0[may fluoresce violet]; MEP2 TOR yeast: inactive; LAP4 TOR yeast: 167.0[may fluoresce violet]

What do the screens show for `Cc1ccc(C(=O)NCCn2c(N)c(C#N)c3nc4ccccc4nc32)cc1`?
VLA-4 inh: inactive; CIT2-GFP yeast: inconclusive; AGP1-GFP MLPCN: inactive; RPL19A-GFP yeast: inactive; MEP2 TOR yeast: 184[may fluoresce violet]; LAP4 TOR yeast: inactive

Results for CN(C)S(=O)(=O)N1CCN(c2ccc([N+](=O)[O-])c(N3CCCCC3)c2)CC1 ?
VLA-4 inh: inactive; CIT2-GFP yeast: inactive; AGP1-GFP MLPCN: inactive; RPL19A-GFP yeast: inactive; MEP2 TOR yeast: inactive; LAP4 TOR yeast: inactive

Results for CCC(C)CCCCNC1=NCCS1 (configuration not stated) ?
VLA-4 inh: inactive; CIT2-GFP yeast: inactive; AGP1-GFP MLPCN: inactive; RPL19A-GFP yeast: inactive; MEP2 TOR yeast: inactive; LAP4 TOR yeast: inactive

What do the screens show for `NC(=O)c1sc2nc(N3CCCCC3)c3c(c2c1N)CCCC3`?
VLA-4 inh: inactive; CIT2-GFP yeast: inactive; AGP1-GFP MLPCN: inactive; RPL19A-GFP yeast: inactive; MEP2 TOR yeast: inactive; LAP4 TOR yeast: inactive

What do the screens show for `Cc1sc2ncnc(Sc3nnnn3-c3ccccc3)c2c1C`?
VLA-4 inh: inactive; CIT2-GFP yeast: inactive; AGP1-GFP MLPCN: inactive; RPL19A-GFP yeast: inactive; MEP2 TOR yeast: inactive; LAP4 TOR yeast: inactive

Results for O=C(c1cccc(COc2ccc(Cl)cc2Cl)c1)N1CCN(c2ccccn2)CC1 ?
VLA-4 inh: inactive; CIT2-GFP yeast: inactive; AGP1-GFP MLPCN: inactive; RPL19A-GFP yeast: inactive; MEP2 TOR yeast: inactive; LAP4 TOR yeast: 161.7

What do the screens show for `O=C(Nc1ccc(S(=O)(=O)N2CCCC2)cc1)c1ccc(CN2CCOCC2)cc1`?
VLA-4 inh: inactive; CIT2-GFP yeast: inconclusive; AGP1-GFP MLPCN: inactive; RPL19A-GFP yeast: inactive; MEP2 TOR yeast: 483.0[may fluoresce violet]; LAP4 TOR yeast: inactive

Results for COc1ccc(C)cc1NC(=O)c1nn(C)cc1Br ?
VLA-4 inh: inactive; CIT2-GFP yeast: inactive; AGP1-GFP MLPCN: inactive; RPL19A-GFP yeast: inactive; MEP2 TOR yeast: inactive; LAP4 TOR yeast: inactive

What do the screens show for `S=C(Nc1ccc(Oc2ccccc2)cc1)N1CCN(c2ccccn2)CC1`?
VLA-4 inh: inactive; CIT2-GFP yeast: inactive; AGP1-GFP MLPCN: inactive; RPL19A-GFP yeast: inactive; MEP2 TOR yeast: inactive; LAP4 TOR yeast: inactive

Results for C=CCNC(=O)/C(=C\c1ccc(OC)cc1)NC(=O)c1ccc([N+](=O)[O-])cc1 ?
VLA-4 inh: inactive; CIT2-GFP yeast: 157.6; AGP1-GFP MLPCN: inactive; RPL19A-GFP yeast: inactive; MEP2 TOR yeast: inactive; LAP4 TOR yeast: inactive

Results for CN(C)CCCNC(=O)C(=O)Nc1cc2c3c(c1)CC(=O)N3CCC2 ?
VLA-4 inh: inactive; CIT2-GFP yeast: inactive; AGP1-GFP MLPCN: inactive; RPL19A-GFP yeast: inactive; MEP2 TOR yeast: inactive; LAP4 TOR yeast: inactive

How did CCOC(=O)C(C#N)(Cc1cc(OC)cc(OC)c1)Cc1cc(OC)cc(OC)c1 do in these assays?
VLA-4 inh: inactive; CIT2-GFP yeast: inactive; AGP1-GFP MLPCN: inactive; RPL19A-GFP yeast: inactive; MEP2 TOR yeast: inactive; LAP4 TOR yeast: inactive

What do the screens show for `COc1ccccc1OCC(=O)Sc1ccc(C)cc1`?
VLA-4 inh: inactive; CIT2-GFP yeast: inactive; AGP1-GFP MLPCN: inactive; RPL19A-GFP yeast: inactive; MEP2 TOR yeast: inactive; LAP4 TOR yeast: 158.9
